Inconclusive results are not listed. Activity calls are given as the source filed them. Rule for the calls: active = hit-call score of the fitted dose curve at least 0.9, where 1 is the maximum; inconclusive = response in the unintended direction; inactive = score below 0.9.
Biological target: Androgen receptor (Homo sapiens) (UniProt P10275)
Assay: ATG_AR_TRANS: Attagene TRANS-FACTORIAL HepG2 Assay for human Androgen Receptor (AR) (AID 2282973)
Conditions: HepG2 Attagene TRANS-FACTORIAL AR reporter transcription
In short: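 Steps: transfect HepG2 with multiple GAL4-UAS reporter transcription units (TRANS format, exogenous NR-Gal4 protein); dose 24 h; isolate RNA, reverse-transcribe, PCR-amplify, FAM-label, HpaI-digest; resolve by capillary electrophoresis. Positive direction vs DMSO.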

Chain of Androgen receptor (Homo sapiens) (P10275 whole entry, looked up): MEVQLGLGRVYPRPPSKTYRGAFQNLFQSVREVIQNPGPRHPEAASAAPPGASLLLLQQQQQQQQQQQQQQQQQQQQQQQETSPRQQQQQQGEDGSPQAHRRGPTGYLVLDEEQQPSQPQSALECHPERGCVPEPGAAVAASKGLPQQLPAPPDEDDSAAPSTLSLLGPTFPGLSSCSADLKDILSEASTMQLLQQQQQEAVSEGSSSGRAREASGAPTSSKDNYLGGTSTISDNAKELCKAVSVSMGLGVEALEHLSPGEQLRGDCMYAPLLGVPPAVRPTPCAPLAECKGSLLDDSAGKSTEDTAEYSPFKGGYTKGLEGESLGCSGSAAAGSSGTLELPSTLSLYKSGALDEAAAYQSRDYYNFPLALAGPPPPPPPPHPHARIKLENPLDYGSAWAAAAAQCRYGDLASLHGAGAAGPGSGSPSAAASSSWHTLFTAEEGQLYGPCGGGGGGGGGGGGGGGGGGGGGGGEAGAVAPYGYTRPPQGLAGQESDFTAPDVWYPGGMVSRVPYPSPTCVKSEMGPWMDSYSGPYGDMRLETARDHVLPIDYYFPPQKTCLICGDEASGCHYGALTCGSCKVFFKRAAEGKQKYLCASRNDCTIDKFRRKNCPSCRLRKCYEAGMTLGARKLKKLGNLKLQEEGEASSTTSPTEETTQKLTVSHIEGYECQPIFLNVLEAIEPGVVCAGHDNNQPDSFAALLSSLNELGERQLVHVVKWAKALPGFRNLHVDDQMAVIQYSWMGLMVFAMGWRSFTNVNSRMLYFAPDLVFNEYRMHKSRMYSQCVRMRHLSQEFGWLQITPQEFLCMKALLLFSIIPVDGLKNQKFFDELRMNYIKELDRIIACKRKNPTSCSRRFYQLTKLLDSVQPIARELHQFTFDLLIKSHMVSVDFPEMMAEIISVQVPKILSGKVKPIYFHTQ

Compound | outcome
NCC(F)(F)C(F)(F)C(F)(F)C(F)(F)C(F)(F)C(F)(F)C(F)(F)F | inactive
CCCCCCOC(=O)C(C)CC (centres undefined) | inactive
CC1COC(=O)O1 (centres undefined) | inactive
O=C(O)c1cc(Cl)cc([N+](=O)[O-])c1Cl | inactive
O=C1Cc2ccccc2N1c1c(Cl)cccc1Cl | inactive
c1ccc(-c2ccccc2-c2ccccc2)cc1 | inactive
O=CC(F)(F)C(F)(F)C(F)(F)C(F)F | inactive
COc1ccc(C(C)=O)cc1 | inactive
CC1(C)COCN1 | inactive
O=C1OC(=O)C(F)(F)C1(F)F | inactive
Clc1sc(Cl)c(Cl)c1Cl | inactive
C=C(C)[C@@H]1CCC2=CCC[C@@H](C)[C@]2(C)C1 | inactive
CC1(C)C2=CCCC(C)(C)[C@]23CC[C@H]1C3 | inactive
CC(=O)O[C@@H]1CC2CCC1(C)C2(C)C (some centres undefined) | inactive
C=CC(C)(C)O | inactive
COC(C)(C)CC(C)=O | inactive
CC1(C)[C@H](C=C(Cl)Cl)[C@H]1C(=O)OCc1cccc(Oc2ccccc2)c1 | inactive
O=C(O)CCCCCCCCCC(=O)O | inactive
CCc1ccc(C)nc1 | inactive
CCC(O)CO (centres undefined) | inactive

Compound | outcome
CCCCCCCCCCCCCCCCCC[N+](C)(C)Cc1ccccc1 | inactive
COC(=O)C(F)(F)C(F)(F)C(F)(F)C(F)(F)C(F)(F)F | inactive
CC(=O)CC(C)C | inactive
CC(=O)N(C)C | inactive
CCOc1nc(F)cc2nc(S(=O)(=O)Nc3c(Cl)cccc3C(=O)OC)nn12 | inactive
CCCCCCCCCCCCC[N+](C)(C)Cc1ccccc1 | inactive
CC(C)CCOCc1ccccc1 | inactive
CC(C)CC(=O)CC(C)CC(C)C (centres undefined) | inactive
CCCCC/C=C\CCC=O | inactive
c1ccc2cc(Nc3ccc(Nc4ccc5ccccc5c4)cc3)ccc2c1 | inactive
CCC(CC)CO | inactive
CCC(=O)C1CC(C(C)C)CC=C1C (centres undefined) | inactive
CCO[Si](C)(C)OCC | inactive
C=C(C)[C@H]1CC=C(C)C(=O)C1 | inactive
OCCCCl | inactive
O=C(O)c1cccc(Cl)n1 | inactive
CC(=O)CC(C)(C)O | inactive
COC(=O)c1cccc(C)c1S(=O)(=O)NC(=O)Nc1nc(OCC(F)(F)F)nc(N(C)C)n1 | inactive
O=C(NCc1ncc(C(F)(F)F)cc1Cl)c1c(Cl)cccc1Cl | inactive

Source: PubChem BioAssay (EPA / NIEHS)
